Source: PubChem
proKLK7 act = proKLK7 (human) activation, primary screen; P49862; AID 652039; activation, % at 7 µM; purified proKLK7, EDANS-DABCYL substrate fluorescence; 100% is mature enzyme control, 0% vehicle; 0.9% of 370,000 active;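 active = activation above the mean of all tested compounds plus 3 SD, computed per campaign excluding outliers beyond control limits, cut at about 13% in these data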
V-ATPase pHluor = yeast V-ATPase proton transport regulation by pHLuorin; response, % at 10 µM; 0.37% of 350,000 active; AID 504577; S. cerevisiae, pHLuorin cytosolic pH fluorescence; in the data active = response mostly above about 7.3%, no sharp cut-off; inactive = mostly below about 5.4%; also: actives read high
ADAM10 inh = inhibitors of human ADAM10. 0.62% of 370,000 active. inhibition, % at 7 µM. recombinant ADAM10, EDANS/DABCYL FRET peptide cleavage, 3 h. O14672;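 active = inhibition above a per-campaign cutoff equal to the mean of compounds falling between control-based bounds plus 3 SD, cut at about 20% in these data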
Target sequence (O14672 214-748 limits assumed): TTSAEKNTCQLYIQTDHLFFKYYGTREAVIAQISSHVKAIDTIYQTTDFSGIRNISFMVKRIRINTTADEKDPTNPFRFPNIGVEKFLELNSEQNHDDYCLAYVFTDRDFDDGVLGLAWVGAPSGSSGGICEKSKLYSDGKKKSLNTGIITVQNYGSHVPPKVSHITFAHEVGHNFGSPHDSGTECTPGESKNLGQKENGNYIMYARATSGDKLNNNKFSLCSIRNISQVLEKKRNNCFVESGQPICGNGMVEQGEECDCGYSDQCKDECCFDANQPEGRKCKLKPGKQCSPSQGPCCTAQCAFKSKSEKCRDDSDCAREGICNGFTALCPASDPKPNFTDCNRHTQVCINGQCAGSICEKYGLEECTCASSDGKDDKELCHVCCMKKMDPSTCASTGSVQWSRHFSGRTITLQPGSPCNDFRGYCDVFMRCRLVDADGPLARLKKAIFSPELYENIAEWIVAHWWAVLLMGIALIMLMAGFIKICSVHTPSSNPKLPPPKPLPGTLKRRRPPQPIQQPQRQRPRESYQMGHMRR
ADAM17 inh = inhibitors of human ADAM17 | inhibition, % at 6.95 µM | 0.83% of 370,000 active | recombinant ADAM17, EDANS/DABCYL FRET peptide cleavage | P78536 | AID 720648;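 active = inhibition above the mean of compounds lying between control limits plus 3 SD, set per campaign, cut at about 8.5% in these data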
ADAM10 ctr = ADAM10 inhibition, counter-screen for ADAM17 exosite hits; AID 743256; shares compounds with ADAM17 inh; 47% of 2,900 active; inhibition, % at 6.95 µM; recombinant ADAM10, EDANS/DABCYL FRET peptide cleavage, 3 h;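 active = mean inhibition over the triplicate runs exceeds the activity threshold set in the earlier primary screen, cut at about 20% in these data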
ADAM17 confirm = confirmation of inhibitors of human ADAM17; shares compounds with ADAM17 inh; AID 743257; recombinant ADAM17, EDANS/DABCYL QFRET peptide cleavage; inhibition, % at 6.95 µM; 65% of 2,900 active;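 active = mean inhibition across replicates above the hit cutoff set in the primary screen, cut at about 8.5% in these data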
A number is an active result; – = inactive; · = no result given. Shown are actives, neighbours in structure and some others; about 2.3% of the full set was active somewhere.

SMILES | proKLK7 act | V-ATPase pHluor | ADAM10 inh | ADAM17 inh | ADAM10 ctr | ADAM17 confirm
CCN1C[C@@H]2[C@@H]3C(=O)N(Cc4ccccc4)C(=O)[C@@H]3[C@](CC)(C1=O)N2C(=O)c1ccc(Cl)cc1 | – | · | – | – | · | ·
O=C(c1cccc(COc2ccc(Cl)cc2Cl)c1)N1CCN(c2ccccn2)CC1 | – | – | – | 10.7 | – | 9.3
c1ccc(-c2nc(NCc3ccco3)c3oc4ccccc4c3n2)cc1 | – | – | – | 9.0 | 29.3 | 19.2
CC(C)CC(=O)c1c(O)cc(O)c2c1OC1=C(C(=O)C(C)(C)C(=O)C1(C)C)C2CC(C)C (stereo not given) | – | · | – | 9.2 | – | –
COc1cc(/C=N\NC(=O)c2ccccc2F)ccc1Oc1ccc([N+](=O)[O-])cn1 | – | – | – | 10.0 | – | –
COc1ccccc1OCc1ccc(C(=O)Nc2ccccc2F)cc1 | – | – | – | – | · | ·
COc1ccccc1N=Nc1nc(-c2ccccc2)c(-c2ccccc2)[nH]1 | – | – | – | 12.2 | – | 10.5
C=CCn1c(Cc2cccs2)nnc1SCC(=O)Nc1cccc2ccccc12 | – | · | – | – | · | ·
O=C(CN1CCN(Cc2ccccc2)CC1)N/N=C\c1ccccc1[N+](=O)[O-] | – | · | – | – | · | ·
COc1ccc(/C=C2\CC3(OC(=O)c4cccc(F)c4)CCCN2C3)cc1 (stereo not given) | – | · | – | – | · | ·
CCN(CC)S(=O)(=O)c1cc(NC(=O)Cc2ccc(S(=O)(=O)N3CCOCC3)s2)ccc1Cl | – | – | – | 9.9 | – | 11.9
O=C1CCC[C@H]2C[C@H](NCc3cccc(Cl)c3)CC[C@]23CCCN13 | · | · | – | – | · | ·
COC(=O)[C@]12C[C@H](CC(=O)NCc3cccc(C(F)(F)F)c3)C(=O)N(Cc3ccco3)C1=C[C@H](COCc1ccccc1)O[C@@H]2C | – | · | – | – | · | ·
O=C(NCc1cccc(C(F)(F)F)c1)c1cccc(S(=O)(=O)NCc2ccccc2)c1 | – | – | – | 12.0 | 24.2 | 11.2
Nc1nonc1C(=O)NCCNCc1cc(Br)ccc1OCc1ccccc1F | – | – | 24.8 | 13.7 | – | –
CCN1C(=O)N[C@H]2C[C@@H](c3ccccc3)[C@@H](C)[C@@H](C(=O)N3CCCC3)C[C@H]21 | – | · | – | – | · | ·
Cc1cc(C)c(S(=O)(=O)Nc2ccc(O)cc2)c(C)c1 | – | – | – | – | · | ·
C[C@@H](NC(=O)c1nc[nH]c1C(=O)OCc1ccccc1)c1ccccc1 | – | – | – | – | · | ·
Cc1cc(C)c(S(=O)(=O)Nc2ccc3c4c(cccc24)CC3)c(C)c1 | – | – | – | 9.3 | – | 11.7
CCOc1ccc(CNC(=S)N/N=C/c2ccc(OC)c(OC)c2)cc1 | – | – | – | 8.7 | – | 14.6
COC(=O)C1=C(C)N(C)C(=NCC2CC2)NC1c1cccc(C(F)(F)F)c1 (stereo not given) | – | · | – | – | · | ·
O=C1/C(=C\c2cccc(O)c2)SC(=S)N1Cc1ccccc1 | – | – | – | 8.8 | – | –
Cc1cccc2cc(CN(Cc3cccs3)Cc3nnnn3Cc3ccccc3)c(=O)[nH]c12 | – | – | – | 11 | – | –
COc1ccc2c(c1)[C@@H]1[C@H](CO2)[C@H](c2ccccc2)[C@]2(C)C(=O)Nc3ccc(C)cc3C(=O)N12 | · | – | · | · | · | ·
CCOc1ccc(CCNC(=O)CSc2cc(=O)n(C)c3cc(Cl)ccc23)cc1OCC | – | – | – | – | · | ·
COc1ccc2[nH]c3c(=O)n(CCN4CCOCC4)cnc3c2c1 | – | – | – | – | · | ·
Cc1cc(C)c2c(=O)[nH][nH]c2n1 | – | – | – | 11.8 | – | –
COc1ccc(NC(=O)c2ccccc2)cc1NS(=O)(=O)c1ccc(F)cc1 | – | – | – | – | · | ·
COc1ccc(CNS(=O)(=O)CC2NCc3ccc(C)cc32)cc1 (stereo not given) | – | · | – | – | · | ·
COc1ccc(-c2n[nH]c(C)c2-c2ccc(Cl)cc2)c(O)c1OC | – | – | – | 11.3 | 21.8 | –
